BRCA1 expr up: increases BRCA1 expression; MCF7-BRCA1-FFLuc reporter, luminescence, 48 h; response scale: scaled: vehicle 0%, 10 µM genistein 100%; Potency, µM (highest dose often 46.1 µM), without a hit: top-dose activation, most hits filed as activators; 1.1% of 380,000 active; AID 624202; note: potency is the fitted concentration of half-maximal effect; nearly all actives have a fitted effect of over 80% in size
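Using MCF7 cells harboring a BRCA1 firefly luciferase reporter, plated 2 h before compound pinning, the screen measured luminescence after 48 h incubation. Responses were normalized to DMSO and 10 microM genistein, then fitted for concentration-effect.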
Mm-Cpn inhibitor: blocks the Methanococcus maripaludis chaperonin Mm-Cpn. purified Mm-Cpn ATPase, ADP Transcreener TR-FRET. Potency, µM (highest dose often 76.9 µM), for the others: at the top dose activity, negative = inhibition, hits mostly inhibitors. 0.031% of 330,000 active; note: potency is the fitted concentration of half-maximal effect; % is set by controls: 0 for no effect and ±100 for the full control effect; nearly all actives have a fitted effect of over 80% in size
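Eu-cryptate anti-ADP/ADP-d2 competition gives a ratio inversely related to ADP. Enzyme at 25 nM was pre-exposed to compound for 10 min, then given 10 uM ATP for 30 min, 37°C throughout.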
A-T KAP1 phos: potential ataxia-telangiectasia treatment; F2112 A-T fibroblasts, KAP-1 phosphorylation AlphaLISA; neocarzinostatin DNA damage 30 min before lysis; Potency, µM (titrated, usually from 57.5 µM), for the others: top-dose activation, actives largely listed as activators; 0.19% of 320,000 active; note: potency is the fitted concentration of half-maximal effect; % of control where 0% means no effect; nearly all actives have a fitted effect of over 45% in size
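ATM-like activity read as KAP-1 phosphorylation via AlphaLISA donor/acceptor antibody pairs after lysis and 6 hr at 25C. Cells were ATM-null patient fibroblasts (F2112, hTERT), dosed 60 min, then exposed to the DSB inducer NCS for 30 min.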
pAkt inh: blocks phosphorylation of Akt. 0.32% of 360,000 active. Neuro2A IGF-stimulated pAkt S473 HTRF, 20 min; active compounds read low. activity change, % for hits at 50 µM; in the data active = activity change below about -80%; inconclusive = mostly about -51% to -80%; note: % is set by controls: 0 for no effect and ±100 for the full control effect
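Neuro2A cells in DMEM with 0.5% FBS, overnight at 37 deg C, given compound at single 50 µM final, then IGF (6 nM final) for 20 min at 37 deg C. Lysed; phospho-Akt Ser473 by HTRF after 24 h, 665/615 ratio.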
CCT modulator: modulators of cytosolic chaperonin (CCT/TRiC) activity. purified chaperonin ATPase assay, HTRF ADP detection, 30 min. activity change, % (test concentration not listed), hits read low. 0.3% of 360,000 active; in the data active = activity change below about -30%; note: % is set by controls: 0 for no effect and ±100 for the full control effect
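Nucleotide hydrolysis assay: TRiC at 20–40 nM final (set by batch activity) with 10 uM ATP, 30 min at 37 °C, in presence of 76 uM compound. Detection by competitive ADP HTRF, 30 min ambient.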
The depositor's hits bear a star. A selection: hits, their analogues and other compounds. The true share with any hit is near 1.8%. Unless noted, calls come from the whole dose curve; as a rule, active = well fitted curve in the direction sought with a large enough effect; inconclusive = small, poorly fitted or top-dose-only effect, or another doubt; inactive = no such curve, though single readings can be large; an effect the other way counts as inactive or inconclusive.

COc1cccc(CNC(=O)Cn2c(=O)cc(C)c3c(C)nn(C)c32)c1OC was read as BRCA1 expr up 0%.
COc1ccccc1N(CC(=O)NC1CCCCC1)C(=O)c1csnn1 was read as BRCA1 expr up 6%, Mm-Cpn inhibitor 0%, A-T KAP1 phos -2%, pAkt inh inactive and CCT modulator 0.
O=C(CCNc1ccc(Cl)cc1)c1cccs1 was read as BRCA1 expr up 2%, Mm-Cpn inhibitor 0%, A-T KAP1 phos -1%, pAkt inh inactive and CCT modulator -1.
For O=C(Nc1ccc(F)c(Cl)c1)C1Cc2c(-c3ccco3)ccnc2O1 (stereo not given) the results were BRCA1 expr up -29%, pAkt inh inactive and CCT modulator -1.
For Cc1nc2ccc(C(=O)OCc3ccccc3Br)cc2nc1C the results were BRCA1 expr up 7.1µM*, Mm-Cpn inhibitor 3%, A-T KAP1 phos -1%, pAkt inh inactive and CCT modulator 1.
For CC(=O)N1CCc2c(sc3c2c(=O)n(-c2ccc(C)cc2)c(=O)n3Cc2c(F)cccc2Cl)C1 the results were BRCA1 expr up 7%.
`O=C(c1cccnc1)N1CCc2ccccc21` gave BRCA1 expr up -27%, Mm-Cpn inhibitor -4%, A-T KAP1 phos -1%, pAkt inh inactive and CCT modulator 0.
c1ccc(-c2nc3ccccc3s2)nc1 was read as BRCA1 expr up 8.9µM*, Mm-Cpn inhibitor 0%, A-T KAP1 phos -1%, pAkt inh inactive and CCT modulator -4.
For Cn1c(=O)c2c(nc(N3CCOCC3)n2Cc2ccccc2F)n(C)c1=O the results were BRCA1 expr up 8%.
COc1ccc(S(=O)(=O)N2CCN(CCc3ccccc3)CC2)cc1 was read as BRCA1 expr up 0%, Mm-Cpn inhibitor 1%, A-T KAP1 phos 1%, pAkt inh inactive and CCT modulator 1.
C=C(C)Cn1c2ccc(NC(=O)NCc3ccccc3)cc2c(=O)n1C was read as BRCA1 expr up 5%, pAkt inh inactive and CCT modulator -3.
For CCOc1cc(C(=O)N(Cc2nc(-c3ccc(C)cc3)no2)C(C)C)cc(OCC)c1OCC the results were BRCA1 expr up -1%.
For Cc1cc(C(=O)CSc2nc3ccccc3c(=O)n2C)c(C)n1Cc1ccc2c(c1)OCO2 the results were BRCA1 expr up -71%, Mm-Cpn inhibitor -14%, A-T KAP1 phos 24%, pAkt inh -109%* and CCT modulator -1.
For N#Cc1c(SCC(N)=O)nc(-c2ccccc2)c2c1CCCC2 the results were BRCA1 expr up -19%, Mm-Cpn inhibitor -6%, A-T KAP1 phos 0%, pAkt inh -111%* and CCT modulator -2.
Screening FC(F)(F)c1cnc(N2CCC(=NOCc3ccc(Cl)cc3)CC2)c(Cl)c1 returned BRCA1 expr up 0%, Mm-Cpn inhibitor -2%, A-T KAP1 phos 11%, pAkt inh inactive and CCT modulator 2.
For CCOc1cccc(-c2csc(C3COc4ccccc4O3)n2)c1 (stereo not given) the results were BRCA1 expr up 5µM*, Mm-Cpn inhibitor 0%, A-T KAP1 phos 0%, pAkt inh inactive and CCT modulator -2.
CCOC(=O)c1ccc2ncc(-c3ccccc3)nc2c1 was read as BRCA1 expr up 13µM*, Mm-Cpn inhibitor -1%, A-T KAP1 phos -2%, pAkt inh inactive and CCT modulator 0.
Screening CCn1c(N)c(C(=O)N2CCOCC2)sc1=S returned BRCA1 expr up 6%, Mm-Cpn inhibitor 0%, A-T KAP1 phos -5%, pAkt inh -114%* and CCT modulator 0.
For Cc1ccc(NC(=O)CCNS(=O)(=O)c2cccs2)cc1F the results were BRCA1 expr up 17%, Mm-Cpn inhibitor 2%, A-T KAP1 phos 3%, pAkt inh inactive and CCT modulator -1.
Screening COc1ccccc1CC(=O)N1CCN(c2cccc(C(F)(F)F)c2)CC1 returned BRCA1 expr up -47%, Mm-Cpn inhibitor 0%, A-T KAP1 phos 1%, pAkt inh inactive and CCT modulator -34*.
CN(C)c1ccc(NC(=O)COC(=O)c2cc(Cl)ccc2[N+](=O)[O-])cc1 was read as BRCA1 expr up -22%, Mm-Cpn inhibitor 2%, A-T KAP1 phos -6%, pAkt inh inactive and CCT modulator -90*.
`Nc1nc(-c2ccc(Br)cc2)cs1` gave BRCA1 expr up 16µM*, Mm-Cpn inhibitor 1%, A-T KAP1 phos -1%, pAkt inh inactive and CCT modulator 0.
For CCOC(=O)c1cnc(SCC(=O)c2ccc(C)cc2)nc1N the results were BRCA1 expr up -18%, Mm-Cpn inhibitor -3%, pAkt inh inactive and CCT modulator -4.
COc1ccc(C(=O)NCCS(=O)(=O)NCCc2ccccc2)cc1 was read as BRCA1 expr up 4.5µM*, Mm-Cpn inhibitor 2%, A-T KAP1 phos 14%, pAkt inh inactive and CCT modulator -4.
Screening COC(=O)c1c(-c2ccc(OC)cc2)sc2ccc(N3CCOCC3)cc12 returned BRCA1 expr up 7%, Mm-Cpn inhibitor 50µM*, A-T KAP1 phos 17%, pAkt inh inactive and CCT modulator -1.
For CN(C)c1ccc(C#Cc2ccc3cc(CCCO)oc(=O)c3c2)cc1 the results were BRCA1 expr up 3.2µM*, Mm-Cpn inhibitor -5%, A-T KAP1 phos 5%, pAkt inh inactive and CCT modulator -1.
`COc1ccc(C(=O)Nc2nnc(-c3ccccc3)s2)cc1` gave BRCA1 expr up 7.1µM*, Mm-Cpn inhibitor -4%, A-T KAP1 phos 3%, pAkt inh inactive and CCT modulator 1.
`CCOC(=O)N1CCN(/[N+]([O-])=N/OCOC)CC1` gave BRCA1 expr up 0%.
C=C(NNC(C)=O)c1ccc(O)cc1 was read as BRCA1 expr up 12%.
`CN/C=C1\C(=O)C(C)(C)Oc2ccc3ccc(=O)oc3c21` gave BRCA1 expr up -21%, Mm-Cpn inhibitor 0%, A-T KAP1 phos -10%, pAkt inh -93%* and CCT modulator -2.
For Cc1ccc(S(=O)(=O)N2CCN(C(=O)CN3CCCCC3)C2)cc1 the results were BRCA1 expr up 2%, Mm-Cpn inhibitor 1%, A-T KAP1 phos 2%, pAkt inh -101%* and CCT modulator -3.
